ELG1 genotox – inducers of genotoxicity in HEK293T ELG1-luciferase cells. HEK293T ELG1-luciferase reporter, luminescence, 16 h. AID 504466. 330,000 tested, 1.3% active. Potency, µM (series often up to 46 µM), for inactives: at the top dose activity change, positive = activation, usual class: activators; also: % of control where 0% means no effect; nearly all actives have a fitted effect of over 60% in size
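Reporter readout depends on ELG1 protein level, which increases with genetic stress. After 16 hr compound exposure at 37 °C, luciferase activity was quantified using ONE-Glo.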
FLuc modulator – firefly luciferase modulation, counter-screen for miR-21 project; 360,000 tested, 6.9% active; P08659; purified FLuc, Km substrates, luminescence inhibition; Potency, µM (series often up to 57.5 µM), for inactives: at the highest dose activity change, negative = inhibition, usual class: inhibitors;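 also: plate controls were vehicle for no effect and reference inhibitor for full effect; nearly all actives have a fitted effect of over 55% in size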
Target sequence (P08659 whole entry, looked up): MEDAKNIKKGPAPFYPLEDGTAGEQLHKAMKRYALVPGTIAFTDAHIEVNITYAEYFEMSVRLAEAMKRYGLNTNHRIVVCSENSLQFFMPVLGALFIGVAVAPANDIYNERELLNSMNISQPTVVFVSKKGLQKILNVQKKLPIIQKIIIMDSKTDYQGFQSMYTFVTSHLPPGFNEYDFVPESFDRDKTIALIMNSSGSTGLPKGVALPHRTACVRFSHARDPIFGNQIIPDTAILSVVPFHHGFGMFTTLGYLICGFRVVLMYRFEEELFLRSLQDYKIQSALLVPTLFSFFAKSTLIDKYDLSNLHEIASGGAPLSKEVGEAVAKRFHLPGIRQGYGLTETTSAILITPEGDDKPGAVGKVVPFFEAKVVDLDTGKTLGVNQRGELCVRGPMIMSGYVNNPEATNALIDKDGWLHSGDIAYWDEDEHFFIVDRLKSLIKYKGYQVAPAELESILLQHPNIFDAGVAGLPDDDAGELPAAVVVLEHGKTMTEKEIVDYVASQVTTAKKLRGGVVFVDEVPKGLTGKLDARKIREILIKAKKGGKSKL
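Purified P. pyralis luciferase, 10 nM final, with Km-level 10 uM D-luciferin and 10 uM ATP in 50 mM Tris acetate pH 7.5, 10 mM Mg acetate, 0.01% Tween-20, 0.05% BSA; 6-point qHTS titration about 60 µM downward; luminescence read.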
Rab9 promoter act – Rab9 promoter activation | Huh7 Rab9 promoter-luciferase reporter, luminescence, 24 h | Potency, µM (doses to about 9.22 µM), for the others: top-dose activation, negative = inhibition, usual class: activators | 320,000 tested, 2.8% active; also: % of control where 0% means no effect; nearly all actives have a fitted effect of over 60% in size
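Huh7 cells stably carrying Rab9 promoter–luciferase reporter, plated 1500 cells/well, compound added after 2 h and incubated 24 h at 37 °C; luciferase luminescence then read after 10 min with detection reagent.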
NPC1 prom act – activates the NPC1 promoter; 320,000 tested, 2.4% active; Huh7 NPC1 promoter luciferase reporter, 24 h; AID 485313; Potency, µM (series often up to 9.22 µM), for inactives: at the top dose activation, hits mostly activators; also: % of control where 0% means no effect; nearly all actives have a fitted effect of over 60% in size
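In 1536-well qHTS, Huh7 cells harboring an NPC1 promoter–luciferase construct received compound for 24 h; activation was quantified by luminescence following luciferase reagent addition.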
SMN2 splice enh – increases expression of the SMN2 splice variant; HEK293 SMN2-luciferase splicing reporter, luminescence, 30-36 h; AID 1458; Potency, µM (top dose mostly 46.1 µM), for inactives: top-dose activity change, positive = activation, most hits filed as activators; 210,000 tested, 2.8% active; also: % of control where 0% means no effect; nearly all actives have a fitted effect of over 55% in size
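HEK293 cells carry an SMN2 minigene-luciferase reporter in which exon 7 inclusion puts luciferase in frame. Cells were seeded at 2000 cells/well, attached for 10-12 hours, then exposed to compounds for 30-36 hours at 37C before ONE-Glo luminescence.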
ELG1 DNA repair – ELG1-dependent DNA repair inhibition. HEK293T ELG1-luciferase reporter, luminescence, 16 h; DNA damage induced by 5-fluorouridine. Potency, µM (highest dose often 46.1 µM), for the others: at the top dose activity change, negative = inhibition, most hits filed as inhibitors. 330,000 tested, 2.3% active; also: % is scaled to controls: 0 for no effect and ±100 for the full control effect; nearly all actives have a fitted effect of over 55% in size
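DMSO vehicle served as the neutral condition. Each well held 2,000 cells given 5-fluorouridine plus compound; after 16 hr at 37 °C/5% CO2, ONE-Glo was added and luciferase measured 30 min later.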
Active calls of the source: *; [ ] = remark or other dose. An excerpt weighted towards active compounds, which were near 9.4% of everything screened. Calls follow the shape of the dose curve; as a rule, active = well fitted curve in the direction sought with a large enough effect; inconclusive = small, poorly fitted or top-dose-only effect, or another doubt; inactive = no such curve, though single readings can be large; an effect the other way counts as inactive or inconclusive. Potency is read from the fitted curve at half-maximal effect.

What do the screens show for `NC(=O)c1c(/N=C/c2cccs2)sc2c1CCCC2`?
ELG1 genotox: 9%; FLuc modulator: 12µM*; Rab9 promoter act: inconclusive; NPC1 prom act: 1.3µM*; ELG1 DNA repair: inconclusive

Results for CCOc1cc(/C=C(/C#N)c2nc3ccccc3[nH]2)ccc1OCc1ccc(C(=O)O)o1 ?
ELG1 genotox: 0%; FLuc modulator: inconclusive; NPC1 prom act: 1%; SMN2 splice enh: 23%; ELG1 DNA repair: 6%

What do the screens show for `CN(c1ccccc1)c1ccc(/C=C/[N+](=O)[O-])cc1`?
ELG1 genotox: -6%; FLuc modulator: 11µM*; Rab9 promoter act: 17%; NPC1 prom act: 9%; SMN2 splice enh: -84%; ELG1 DNA repair: inconclusive

What do the screens show for `Cc1ccc(Nc2nc(-c3cccnc3)cs2)cc1Cl`?
ELG1 genotox: 21µM*; FLuc modulator: 4.8µM*; Rab9 promoter act: inconclusive; NPC1 prom act: 25%; ELG1 DNA repair: inconclusive

Results for CC1(c2ccccc2)NC(=S)N2C1NC(=S)N2c1ccccc1 (configuration not stated) ?
ELG1 genotox: 5%; FLuc modulator: -11%; Rab9 promoter act: -1%; NPC1 prom act: 0%; SMN2 splice enh: 12%; ELG1 DNA repair: -3%

Results for O=C(N/N=C\c1ccccc1)c1ccccc1-n1cccc1 ?
ELG1 genotox: 0%; FLuc modulator: 2%; Rab9 promoter act: -3%; NPC1 prom act: -2%; SMN2 splice enh: -4%; ELG1 DNA repair: 2%

What do the screens show for `COc1ccc(NC(=O)CSc2nncs2)cc1S(=O)(=O)N1CCCCC1`?
ELG1 genotox: 0%; ELG1 DNA repair: -9%

How did COc1ccc(-c2cc(-c3ccccc3)nc(Cl)n2)cc1OC do in these assays?
ELG1 genotox: -5%; FLuc modulator: inconclusive; Rab9 promoter act: 0%; NPC1 prom act: -14%; ELG1 DNA repair: 18µM*

Results for CC(C)OC(=O)c1cn(-c2ccccc2)nc1-c1ccc2c(c1)OCCO2 ?
ELG1 genotox: 0%; FLuc modulator: -6%; Rab9 promoter act: 1%; NPC1 prom act: -1%; SMN2 splice enh: -5%; ELG1 DNA repair: 23µM*

Results for CCOc1ncccc1C(=O)Nc1cccc(-c2nnc3n2CCCCC3)c1 ?
ELG1 genotox: -5%; FLuc modulator: 4%; Rab9 promoter act: -1%; NPC1 prom act: -2%; SMN2 splice enh: -7%; ELG1 DNA repair: inconclusive

How did Cc1ccccc1OC(=O)c1cc(-c2ccc3c(c2)OCCO3)on1 do in these assays?
FLuc modulator: 0.6µM*

Results for Cc1ccc(S(=O)(=O)N2CCN(S(=O)(=O)N3CCCCC3)CC2)c(C)c1 ?
ELG1 genotox: -6%; FLuc modulator: 9%; Rab9 promoter act: 0%; NPC1 prom act: -5%; SMN2 splice enh: -43%; ELG1 DNA repair: 16µM*

How did COc1ccc(C(=O)Nc2cccc(C(C)=O)c2)cc1OC do in these assays?
ELG1 genotox: 18%; FLuc modulator: inconclusive; Rab9 promoter act: 7%; NPC1 prom act: 18%; SMN2 splice enh: 14%; ELG1 DNA repair: inconclusive

Results for O=C(O)c1ccc(N/N=C/c2ccc(-c3ccc(Br)cc3)o2)cc1 ?
ELG1 genotox: inconclusive; FLuc modulator: 2.4µM*; Rab9 promoter act: 18%; NPC1 prom act: 22%; ELG1 DNA repair: inconclusive

What do the screens show for `Cc1ccc(N=Nc2c(N)[nH]n3c(=O)cc(C)nc23)cc1`?
ELG1 genotox: -6%; FLuc modulator: 17µM*; Rab9 promoter act: 0%; NPC1 prom act: 2%; SMN2 splice enh: 19%; ELG1 DNA repair: 11%

How did COc1ccc(C(=O)NCC(=O)n2nc(C)cc2C)cc1OC do in these assays?
ELG1 genotox: 1%; FLuc modulator: -2%[2.3 µM]; Rab9 promoter act: 2%; NPC1 prom act: -2%; SMN2 splice enh: -1%; ELG1 DNA repair: 5%

How did Cc1ccc(-c2nnc(-c3ccccc3S(=O)(=O)Cc3ccc(Cl)cc3)o2)cc1 do in these assays?
ELG1 genotox: 6%; FLuc modulator: 2%; Rab9 promoter act: -2%; NPC1 prom act: -5%; SMN2 splice enh: -23%; ELG1 DNA repair: -22%

What do the screens show for `COc1ccc(NC(=O)Cn2cnc3c(oc4ccccc43)c2=O)cc1OC`?
FLuc modulator: -5%

Results for COC(=O)Cc1c(C)c2ccc(OC(C)C)cc2oc1=O ?
ELG1 genotox: 18%; FLuc modulator: 15µM*; Rab9 promoter act: 3.2µM*; NPC1 prom act: inconclusive; ELG1 DNA repair: inconclusive

Results for O=C(Nc1ccc(N2CCCCC2)cc1)c1ccc([N+](=O)[O-])o1 ?
ELG1 genotox: 6.5µM*; FLuc modulator: 1.5µM*; Rab9 promoter act: 2.5µM*; NPC1 prom act: 0.5µM*; ELG1 DNA repair: inconclusive

What do the screens show for `Cc1ccc(NC(=O)C(=O)NCC(c2ccc3c(c2)OCO3)N2CCN(C)CC2)cc1C` (configuration not stated)?
FLuc modulator: 0%

Results for COC(=O)c1ccc(OC)c(Cn2c(=O)n(-c3cccc(Cl)c3)c(=O)c3c2c2cc(C)ccc2n3C)c1 ?
FLuc modulator: -2%; SMN2 splice enh: -7%

Results for O=C(O)c1ccc(-c2ccccn2)s1 ?
ELG1 genotox: inconclusive; FLuc modulator: inconclusive; Rab9 promoter act: 11%; NPC1 prom act: 12%; SMN2 splice enh: 13%; ELG1 DNA repair: inconclusive

Results for CCn1ccnc1CN(C)C(=O)c1cc(COc2ccccc2SC)on1 ?
ELG1 genotox: inconclusive; FLuc modulator: 12µM*; Rab9 promoter act: 2.8µM*; NPC1 prom act: inconclusive; ELG1 DNA repair: inconclusive

Results for CC(=O)Nc1cccc(NC(=O)Cc2csc(COc3cccc(C)c3)n2)c1 ?
FLuc modulator: -12%

Results for Cc1cccc(N2CCN(C(=O)CN3C(=O)COc4ccc(S(=O)(=O)N5CCCCCC5)cc43)CC2)c1C ?
FLuc modulator: -10%; SMN2 splice enh: -9%

Assay outcomes from PubChem BioAssay.
